Experimental data published in PubChem BioAssay AID504500 (NMMLSC, 2011).
Measured potencies and affinities stand elsewhere.

Molecular target: Beta-adrenergic receptor kinase 1 (Homo sapiens) (UniProt P25098)
Assay: aptamer displacement from bead-bound GRK2 – biochemical, cherry pick 1, bead flow cytometry, dose response (AID 504500)
Conditions: bead-bound biotinylated GRK2, FAM-aptamer displacement; series mostly up to 33 µM; inhibition of aptamer binding: at the top concentration;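 active = compounds whose curve fit is tight, with span above 25% and half-effect concentration below 10 µM; inactive = the rest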

Beta-adrenergic receptor kinase 1 (Homo sapiens), sequence (P25098 whole entry, looked up): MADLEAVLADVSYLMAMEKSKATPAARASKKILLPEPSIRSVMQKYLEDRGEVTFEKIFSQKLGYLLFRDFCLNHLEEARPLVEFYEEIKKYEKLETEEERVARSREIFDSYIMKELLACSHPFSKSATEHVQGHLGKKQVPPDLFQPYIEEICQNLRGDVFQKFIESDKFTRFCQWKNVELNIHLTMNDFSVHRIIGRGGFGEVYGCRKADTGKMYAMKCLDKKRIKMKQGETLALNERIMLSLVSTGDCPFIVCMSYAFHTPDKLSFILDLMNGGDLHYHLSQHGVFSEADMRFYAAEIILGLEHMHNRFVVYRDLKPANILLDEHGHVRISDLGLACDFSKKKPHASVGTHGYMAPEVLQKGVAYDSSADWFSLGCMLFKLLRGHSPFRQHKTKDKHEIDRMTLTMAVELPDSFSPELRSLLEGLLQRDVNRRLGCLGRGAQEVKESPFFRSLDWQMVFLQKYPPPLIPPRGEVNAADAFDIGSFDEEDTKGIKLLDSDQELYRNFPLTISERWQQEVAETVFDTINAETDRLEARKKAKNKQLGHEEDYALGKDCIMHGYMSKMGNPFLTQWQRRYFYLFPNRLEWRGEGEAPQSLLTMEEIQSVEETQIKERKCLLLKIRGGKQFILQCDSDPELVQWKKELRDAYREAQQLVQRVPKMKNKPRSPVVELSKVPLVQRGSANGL

Inhibition of aptamer binding, inactive:
O=C(CCS(=O)(=O)c1ccc(Br)s1)Nc1ccccc1Br 31.5%, COc1ccccc1-[n+]1c(C)cc(/C=C2\Sc3ccccc3N2C)cc1C -8.14%, COc1cc(/C=C2\CCc3c2nc2ccccc2c3C(=O)O)cc(OC)c1OC -1.83%, Cc1ccc(C(=O)Nc2cccc(C(=O)NCc3ccco3)c2)cc1 2.31%, COc1ccc(N2CCN(C(CNS(=O)(=O)c3ccccc3)c3ccccc3)CC2)cc1 (stereo not drawn) 3.82%, CCOc1ccccc1NC(=O)CCS(=O)(=O)c1ccc(Br)cc1 1.18%, Cc1cccc(N2CCN(C(=O)CCS(=O)(=O)c3ccc(Br)cc3)CC2C)c1 (stereo not drawn) 95.7%, Cc1oc(-c2ccc(Cl)cc2)nc1CN1CCCC(C(=O)NCc2cccnc2)C1 (stereo not drawn) -6.31%, O=C(CCS(=O)(=O)c1ccc(Br)cc1)NCc1ccco1 72.6%, Cc1cc2ccccc2n1CCNC(=O)c1ccc(S(=O)(=O)N2CCCCC2)cc1 44.1%, COc1ccc2nc(SCC(=O)Nc3ccc4c(c3)OCCO4)[nH]c2c1 -0.24%, Cc1ccc(CCNC(=O)CCS(=O)(=O)c2ccc(Br)cc2)cc1 66%, CCNc1nc(NCC)n2c(SCC(=O)Nc3ccc(C)c(C)c3)nnc2n1 24.3%, COC(=O)c1ccccc1NC(=O)CCS(=O)(=O)c1ccc(Br)s1 -0.55%, O=C(O)C1C2C=CC(CC2)C1C(=O)O (stereo not drawn) -2.57%, CCOc1ccc(CCNC(=O)CCS(=O)(=O)c2ccc(Br)cc2)cc1OCC 2.77%, COc1ccccc1CNS(=O)(=O)c1ccc2[nH]cc(C(=O)O)c(=O)c2c1 53.4%, COc1ccc(CCNC(=O)CCS(=O)(=O)c2ccc(Br)cc2)cc1OC 17%
